The entries come from a sample that favours hits as a whole.
Shiga toxin inh – A qHTS for Small Molecule Inhibitors of Shiga Toxin | Vero cells, Shiga toxin protein synthesis inhibition reporter | inhibition, % at 38.7 µM | 290,000 tested, 9.2% active | AID 2315, 2010; in the data active = inhibition mostly above about 28%, no sharp cut-off; inactive = mostly below about 43%; note: 0% is about no effect
Cycloheximide cs – Cycloheximide Counterscreen for Small Molecule Inhibitors of Shiga Toxin. cell reporter, cycloheximide protein synthesis inhibition counterscreen. max response, %. 300,000 tested, 12% active; in the data active = max response mostly above about 13%, no sharp cut-off; inactive = mostly below about 14%; note: read at 38.3 µM for the half of the compounds with a filed dose; 0% is about no effect
LmPK inh – qHTS Assay for Inhibitors of Leishmania Mexicana Pyruvate Kinase (LmPK); Q27686; purified LmPK, Kinase-Glo ATP luminescence, 1 h; Potency, µM (doses to about 57.5 µM), for inactives: top-dose activity change, negative = inhibition, actives largely listed as inhibitors; 290,000 tested, 0.37% active; AID 1721, 2009; note: potency is the fitted concentration of half-maximal effect; % is set by controls: 0 for no effect and ±100 for the full control effect
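Kinase-Glo luminescence read after 1 h RT reaction of 0.1 nM LmPK with 0.5 mM PEP and 0.1 mM ADP. Activity scaled between uninhibited and enzyme-free controls.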
Tb PYK inh – qHTS of Trypanosoma Brucei Inhibitors; Potency, µM (titrated, usually from 76.8 µM), for inactives: top-dose activity, negative = inhibition, usual class: inhibitors; pyruvate kinase (Trypanosoma brucei), Q57TT1; 410,000 tested, 0.12% active; AID 624173, 2012; TbPYK enzyme, Kinase-Glo Plus ATP luminescence, 45 min; note: potency is the fitted concentration of half-maximal effect; % is set by controls: 0 for no effect and ±100 for the full control effect; nearly all actives have a fitted effect of over 50% in size
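Glycolytic pyruvate kinase of T. brucei was incubated with substrate, test compound and 130 uM ADP for 45 minutes at room temperature. Luminescent Kinase-Glo Plus signal was measured after 10 minutes.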
Sm TGR inh – qHTS Assay for the Inhibitors of Schistosoma Mansoni Peroxiredoxins. Schistosoma mansoni thioredoxin glutathione reductase (TGR), Q962Y6. purified TGR, DTNB reduction, TNB absorbance 405 nm. Potency, µM (highest dose often 114 µM), inactives show at the highest dose activity change, negative = inhibition, hits mostly inhibitors. 360,000 tested, 3% active; note: potency is the fitted concentration of half-maximal effect; % is set by controls: 0 for no effect and ±100 for the full control effect; nearly all actives have a fitted effect of over 60% in size
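First, TGR (20 nM dispensed) and NADPH were mixed with compound. Second, a 15 min room-temperature incubation followed. Third, further NADPH and then DTNB were added to start the reaction. Finally, TNB absorbance was monitored kinetically.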
Giardia FBPA inh – qHTS Assay for Inhibitors of Fructose-1,6-bisphosphate Aldolase from Giardia Lamblia; Potency, µM (doses to about 59.6 µM), without a hit: at the highest dose activity, negative = inhibition, hits mostly inhibitors; 290,000 tested, 0.71% active; purified Giardia FBPA; AID 2451, 2010; A8B2U2; note: potency is the fitted concentration of half-maximal effect; % is set by controls: 0 for no effect and ±100 for the full control effect; nearly all actives have a fitted effect of over 55% in size
Target sequence (A8B2U2 whole entry, looked up): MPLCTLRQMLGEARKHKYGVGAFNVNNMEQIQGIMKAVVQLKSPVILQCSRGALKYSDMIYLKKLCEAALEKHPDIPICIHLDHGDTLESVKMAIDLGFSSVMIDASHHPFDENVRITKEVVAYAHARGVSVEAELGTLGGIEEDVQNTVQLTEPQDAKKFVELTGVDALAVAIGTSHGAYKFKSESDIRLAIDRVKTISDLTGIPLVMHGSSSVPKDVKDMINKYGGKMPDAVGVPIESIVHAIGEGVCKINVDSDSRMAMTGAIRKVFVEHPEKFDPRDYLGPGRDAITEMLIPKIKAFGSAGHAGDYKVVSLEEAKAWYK
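40 nM FBPA preincubated 10 min at RT with compound (up to 57.5 uM final), then substrate plus GAPDH/TPI/NAD/arsenate coupling and diaphorase/resazurin added. Fluorescence read after 20 min at RT, 525/598 nm.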
* hit, by the source's call; ? = inconclusive; . = not tested or not shown. Unless noted, calls come from the whole dose curve; as a rule, active = well fitted curve in the direction sought with a large enough effect; inconclusive = small, poorly fitted or top-dose-only effect, or another doubt; inactive = no such curve, though single readings can be large; an effect the other way counts as inactive or inconclusive.

SMILES | Shiga toxin inh | Cycloheximide cs | LmPK inh | Tb PYK inh | Sm TGR inh | Giardia FBPA inh
COc1ccc(N(C(=O)c2ccncc2)S(=O)(=O)c2ccc(Cl)cc2)cc1 | 7 | -4 | -1% | -2% | 20µM* | -1%
FC(F)c1nc2nc(Cl)c(Cl)nc2[nH]1 | . | . | . | -4% | . | .
COc1ccc(OCc2cc(C(=O)N(C)CC3CCCCO3)no2)c(Cl)c1 (configuration not stated) | 79* | 48* | 0% | -6% | 0% | 0%
Cn1c(-c2ccccc2)cnc1NCc1ccc(F)cc1 | 39 | 24* | -4% | 5% | 0% | 17%
CCN(CC)C(=O)c1cccc(-c2ccc(OC)cc2)c1 | 49* | 25* | -1% | . | 2% | 1%
O=C(NCc1ccccc1Cl)C(=O)c1c[nH]c2ccccc12 | 71* | 29* | 2% | 4% | . | -4%
COc1ccc(-c2cc(C(=O)NCc3ccc(F)cc3)c3c(-c4ccc(F)cc4)[nH]nc3n2)cc1OC | . | . | . | -6% | 4% | .
C[C@H](NC(=O)c1ccco1)C(=O)Nc1ccc2c(c1)OCO2 | -6 | 9 | 0% | -6% | -1% | -4%
O=C(Nc1ccc(F)cc1)C1COc2ccccc2O1 (configuration not stated) | 39 | 20* | 0% | 5% | -26% | -5%
Cc1ccccc1-c1cnc(C(O)c2ccc(Cl)cc2)[nH]1 (configuration not stated) | . | . | . | 1% | . | .
Cc1nc(C(F)(F)F)ccc1C(=O)NN1CCOCC1 | -1 | -3 | 7% | 2% | 8% | 4%
O=C(Cc1ccc(Cl)c(Cl)c1)NNC(=S)NCC1CCCO1 (configuration not stated) | -3 | -2 | -3% | -22% | 0% | .
Cc1ccc(C)c(OCC(=O)Nc2ccc3c(c2)OCO3)c1C | 10 | 7 | 0% | -17% | 5% | -7%
COc1ccc(CNC(=O)c2noc3c2CCCCC3)cc1 | 85* | 25* | 5% | 0% | -11% | 6%
COc1ccccc1/C=C1\SC(=S)N(CCC(=O)N2CCCCC2CCO)C1=O (configuration not stated) | -2 | -5 | 8% | -4% | -1% | 0%
COc1cc(/C=C/c2nc(C#N)c(N3CCCCC3)o2)cc(OC)c1OC | . | . | . | -6% | 2% | .
COC(=O)c1ccccc1NC(=O)Cn1cnc2sc(C)c(S(=O)(=O)N3CCC(C)CC3)c2c1=O | . | . | . | 2% | 0% | .
C/C(N)=C(/C#N)C(=O)CSc1nnc(-c2ccc3c(c2)OCO3)o1 | 99* | 44* | 0% | -10% | -23% | 9%
Cc1ccc2c(c1)N(Cc1cccc(F)c1)C(=O)C(C)O2 (configuration not stated) | -5 | -1 | 3% | 3% | 4% | -15%
CN(C(=O)COc1nc2ccccc2s1)c1ccccc1 | 23* | 11 | . | . | . | -2%
Cn1cc(Cl)c(C(=O)OCC(=O)c2ccccc2)n1 | 36* | 27* | -6% | -2% | -6% | 3%
COc1cccc(CN(C)Cc2c(O)ccc3ccccc23)c1 | 24* | 26 | -1% | 0% | 2.5µM* | -22%
COc1cc(NCCCC(C)N)c2ncccc2c1 (configuration not stated) | -42 | -14 | -12% | -14% | 35µM* | ?
Cc1ccc(N/C=C2\CCCCC2=O)c(C)c1 | 1 | -3 | 0% | 3% | -25% | -6%

From PubChem BioAssay
